Laboratory results: PubChem BioAssay (NCATS)
“And” between values parts separate entries of the source, which are not always exact repeats. Identical values can stand only once. Records with an inconclusive call do not appear. Some compounds were tested as several samples or in several runs, with calls that do not always agree. The source made the active and inactive calls. The call rests on the fitted dose curve; in most records, active means well fitted inhibition curve with a large enough effect; inconclusive means small, poorly fitted or top-dose-only effect; inactive means flat fitted curve, though single readings scatter.

Assays:
[1] = system: KB-3-1; assay: Cytotoxic Profiling of Annotated Libraries Using Quantitative High-Throughput Screening (AID 1296008); conditions: Five cell lines viability, CellTiter-Glo ATP luminescence, 48-72 h; max response: active compounds read low
Procedure, shortened: (§1)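 Cytotoxicity was measured as CellTiter-Glo ATP luminescence, read after 10 min at room temperature. Compound treatment of the cells lasted 48 or 72 hr at 37 degrees Celsius in a qHTS format.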

[2] = system: NIH3T3; assay: as above; conditions: Five cell lines viability, CellTiter-Glo ATP luminescence, 48-72 h; max response: active compounds read low
Procedure, shortened: as §1

[3] = system: HACAT; assay: qHTS assay to identify novel small-molecules to repurpose for Merkel cell carcinoma treatment (AID 1296009); conditions: MCC and control cell lines, CellTiter-Glo viability, 72 h; at 44.8 µM (top of the series) unless noted
Procedure, shortened: (§2)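 72 hr, 37 degree celsius; NPC 8-pt / MIPE 11-pt dose response; compound pinned in DMSO; CellTiter-Glo, 10 min RT, luminescence; normalized to no-cell and DMSO controls.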

[4] = system: MCC-13; assay: as above; conditions: MCC and control cell lines, CellTiter-Glo viability, 72 h; series mostly up to 46 µM
Procedure, shortened: as §2

[5] = system: MCC-26; assay: as above; conditions: MCC and control cell lines, CellTiter-Glo viability, 72 h; series mostly up to 46 µM
Procedure, shortened: as §2

[6] = system: MKL-1; assay: as above; conditions: MCC and control cell lines, CellTiter-Glo viability, 72 h; series mostly up to 46 µM
Procedure, shortened: as §2

[7] = system: MKL-2; assay: as above; conditions: MCC and control cell lines, CellTiter-Glo viability, 72 h; series mostly up to 46 µM
Procedure, shortened: as §2

[8] = system: HEK293T; assay: as above; conditions: MCC and control cell lines, CellTiter-Glo viability, 72 h; series mostly up to 44.8 µM
Procedure, shortened: as §2

[9] = system: UISO; assay: as above; conditions: MCC and control cell lines, CellTiter-Glo viability, 72 h; series mostly up to 46 µM
Procedure, shortened: as §2

[10] = system: NIH3T3; assay: as above; conditions: MCC and control cell lines, CellTiter-Glo viability, 72 h; at 44.8 µM (top of the series) unless noted
Procedure, shortened: as §2
Further: nearly all actives have a fitted effect of over 60% in size.
On the % scale 0 is the no-effect control and ±100 the full control effect; potency means the concentration at half of the fitted maximal effect.

CCN(C(=O)c1c(O)c2c(Cl)cccc2n(C)c1=O)c1ccccc1
inactive: max response [1] 3.28% | max response [2] -5.88% | outcome [3] | Potency [4] | Potency [5] | Potency [6] | Potency [7]

COC(=O)C=CC(=O)OC
inactive: max response [1] 7.81% | max response [2] -0.0603% | outcome [3] | Potency [8] | Potency [4] | Potency [5] | Potency [6] | Potency [7] | Potency [9]

CC1(C)[C@H](O[C@H]2O[C@H](C(=O)O)[C@@H](O)[C@H](O)[C@H]2O[C@@H]2O[C@H](C(=O)O)[C@@H](O)[C@H](O)[C@H]2O)CC[C@@]2(C)[C@H]1CC[C@]1(C)[C@H]2C(=O)C=C2[C@H]3C[C@@](C)(C(=O)O)CC[C@]3(C)CC[C@]21C
inactive: outcome [1] | outcome [2] | outcome [3] | Potency [4] | Potency [5] | Potency [6] | Potency [7] | outcome [10] | Potency [9]

CC1(C)CC(O)CC(C)(C)N1[O]
inactive: max response [1] 7.14% | max response [2] -4% | outcome [3] | Potency [8] | Potency [4] | Potency [5] | Potency [6] | Potency [7] | Potency [9]

CCc1cc(C(C)=NOCc2ccc(C3CCCCC3)c(C(F)(F)F)c2)ccc1CN1CC(C(=O)O)C1
inactive: outcome [1] | max response [2] -5.84% | outcome [3] | Potency [4] | Potency [5] | Potency [6]
active: Potency [7] 6.62 µM

CC(Oc1ccc(O)cc1)(P(=O)(O)O)P(=O)(O)O
inactive: max response [1] -8.06% | max response [2] -5.52% | outcome [3] | Potency [8] | Potency [4] | Potency [5] | Potency [6] | Potency [7] | Potency [9]

CC(=O)O[C@]1(C(C)=O)CC[C@H]2[C@@H]3C=C(C)C4=CC(=O)CC[C@]4(C)[C@@H]3CC[C@@]21C
active: Potency [6] 3.32 µM | Potency [7] 2.35 µM
inactive: outcome [1] | max response [2] 4.47% | outcome [3] inactive; activator | Potency [4] | Potency [5]

Nc1nc(=O)n([C@H]2CSC(CO)O2)cc1F (stereo not given in full)
inactive: max response [1] 9.64% | outcome [2] | outcome [3] | Potency [8] | Potency [4] | Potency [5] | Potency [6] | Potency [7] | outcome [10] | Potency [9]

C[C@@]12C[C@@]3(O)O[C@@H](O1)[C@]1(COC(=O)c4ccccc4)[C@@H]3C[C@@]12O[C@@H]1O[C@H](CO)[C@@H](O)[C@H](O)[C@@H]1O
inactive: outcome [1] | outcome [2] | outcome [3] | Potency [4] | Potency [5] | Potency [6] | Potency [7] | outcome [10] | Potency [9]

O=C(Nc1ccc(Oc2ccnc3[nH]ccc23)c(F)c1)c1cccn(-c2ccc(F)cc2)c1=O
inactive: outcome [1] | outcome [2] | outcome [3] | Potency [4] | Potency [5] | Potency [6] | Potency [7] | outcome [10] | Potency [9]

c1coc(CNc2ncnc3nc[nH]c23)c1
inactive: max response [1] -3.01% | max response [2] 0.142% | outcome [3] | Potency [8] | Potency [4] | Potency [5] | Potency [6] | Potency [7] | Potency [9]

Nc1nc2c(c(=O)[nH]1)N(C=O)[C@H](CNc1ccc(C(=O)N[C@@H](CCC(=O)O)C(=O)O)cc1)CN2
inactive: max response [1] 3.69% | outcome [2] | outcome [3] | Potency [4] | Potency [5] | Potency [6] | Potency [7] | outcome [10] | Potency [9]

COC(=O)[C@@H]1[C@H]2C[C@@H]3c4[nH]c5ccccc5c4CCN3C[C@@H]2CC[C@@H]1O
inactive: max response [1] 1.87% | max response [2] -9.61% | outcome [3] | Potency [8] | Potency [4] | Potency [5] | Potency [6] | Potency [9]

Oc1cc2c(cc1O)C1c3ccc(O)c(O)c3OCC1(O)C2 (stereo not given)
inactive: max response [1] 7.88% | outcome [2] | outcome [3] | Potency [4] | Potency [5] | Potency [6] | Potency [7] | outcome [10] | Potency [9]

N#Cc1cc(NC(=O)Nc2nnc(-c3ccncc3)s2)ccc1-c1cn[nH]c1
inactive: max response [1] 0.642% | max response [2] -2.38% | outcome [3] | Potency [8] | Potency [4] | Potency [5] | Potency [6] | Potency [7] | Potency [9]

CCCc1nc(C(C)(C)O)c(C(=O)O)n1Cc1ccc(-c2ccccc2-c2nn[nH]n2)cc1
inactive: max response [1] 0.595% | outcome [2] | outcome [3] | Potency [8] | Potency [4] | Potency [5] | Potency [6] | Potency [7] | outcome [10] | Potency [9]

O=C(O)[C@H](CC(=O)N1C[C@@H]2CCCC[C@H]2C1)Cc1ccccc1
inactive: max response [1] 2.32% | outcome [2] | outcome [3] | Potency [4] | Potency [5] | Potency [6] | Potency [7] | outcome [10] | Potency [9]

C[C@H](O)[C@@H]1C(=O)N2C(C(=O)O)=C(S[C@@H]3CN[C@H](CNS(N)(=O)=O)C3)[C@@H](C)[C@@H]12
inactive: outcome [1] | outcome [2] | outcome [3] | Potency [4] | Potency [5] | Potency [6] | Potency [7] | outcome [10] | Potency [9]

Nc1ccc(C(=O)Nc2cccc(-c3nc(N4CCOCC4)c4oc5ncccc5c4n3)c2)cn1
active: Potency [1] 20.6 µM | Potency [2] 2.31 µM
inactive: outcome [1] | Potency [4] | Potency [5] | Potency [6] | Potency [7] | Potency [9]

NC(=O)c1cccc(-c2cccc(OC(=O)NC3CCCCC3)c2)c1
inactive: max response [1] 6.26% | outcome [2] | outcome [3] | Potency [4] | Potency [5] | Potency [6] | Potency [7] | outcome [10] | Potency [9]

CC1(C)O[C@@H]2C[C@H]3[C@@H]4CCC5=CC(=O)C=C[C@]5(C)[C@@H]4[C@@H](O)C[C@]3(C)[C@]2(C(=O)CO)O1
inactive: outcome [1] | max response [2] -5.4% | outcome [3] | Potency [8] | Potency [4] | Potency [5] | Potency [6] | Potency [7] | Potency [9]

Cc1ncc(-c2ccnc(Nc3ccc(S(C)(=O)=O)cc3)n2)n1C(C)C
active: Potency [1] 5.26 µM and 5.17 µM | Potency [2] 13.2 µM

CN(C)CC(=O)N1CCC(c2ccc(NC(=O)c3ncc(C#N)[nH]3)c(C3=CCCCC3)c2)CC1
inactive: max response [1] 3.44% and -16.9% | max response [2] 0.938% | outcome [3] | Potency [4] | Potency [5] | Potency [7] | Potency [9]
active: Potency [2] 0.92 µM

C=C(C)[C@@H]1CC[C@]2(C)CC[C@]3(C)[C@H](CC[C@@H]4[C@@]5(C)CC[C@H](O)C(C)(C)[C@H]5CC[C@]43C)[C@@H]12
inactive: max response [1] 8.9% | outcome [2] | outcome [3] | Potency [8] | Potency [4] | Potency [5] | Potency [6] | Potency [7] | outcome [10] | Potency [9]

CC(=O)C1=C(O)C=C2Oc3c(C(C)=O)c(O)c(C)c(O)c3C2(C)C1=O (stereo not given)
inactive: outcome [1] | outcome [2] | outcome [3] | Potency [8] | Potency [4] | Potency [5] | Potency [6] | Potency [7] | outcome [10] | Potency [9]

Cn1cc(C=CC(=O)c2cccc(F)c2)cc1C=CC(=O)NO
inactive: outcome [1] | outcome [2] | outcome [3] | Potency [8] | Potency [4] | Potency [5] | Potency [6] | outcome [10] | Potency [9]

COc1cc(CCc2cc(NC(=O)c3ccc(N4C[C@@H](C)N[C@@H](C)C4)cc3)n[nH]2)cc(OC)c1
active: Potency [1] 9.35 µM | Potency [2] 10.5 µM | Potency [8] 14.6 µM | Potency [9] 23.5 µM
inactive: outcome [3] | Potency [4] | Potency [7]

CCCCCN=C(N)NN=Cc1c[nH]c2ccc(OC)cc12
active: Potency [1] 10.5 µM | Potency [2] 13.2 µM

COC(=O)[C@@H]1CC2=CC(=O)CC[C@]2(C)[C@@]23O[C@@H]2C[C@@]2(C)[C@H](CC[C@@]24CCC(=O)O4)[C@@H]13
inactive: outcome [1] | outcome [2] | outcome [3] | Potency [8] | Potency [4] | Potency [5] | Potency [6] | Potency [7] | outcome [10] | Potency [9]

C[C@H](CCC(=O)O)[C@H]1CC[C@H]2[C@@H]3[C@H](O)C[C@@H]4C[C@H](O)CC[C@]4(C)[C@@H]3CC[C@]12C
inactive: max response [1] 1.89% | outcome [2] | outcome [3] | Potency [4] | Potency [5] | Potency [6] | Potency [7] | outcome [10] | Potency [9]

CC[C@H]1OC(=O)[C@H](C)[C@@H](O[C@H]2C[C@@](C)(OC)[C@@H](O)[C@H](C)O2)[C@H](C)[C@@H](O[C@@H]2O[C@@H](C)C[C@H](N(C)C)[C@@H]2O)[C@](C)(O)C[C@@H](C)C(=O)[C@H](C)[C@@H](O)[C@]1(C)O
inactive: max response [1] 5.08% | outcome [2] | outcome [3] | Potency [4] | Potency [5] | Potency [6] | Potency [7] | outcome [10] | Potency [9]

NC(=O)c1ncn([C@@H]2O[C@H](CO)[C@@H](O)[C@@H]2O)c1N
inactive: max response [1] 1.9% | outcome [2] | outcome [3] | Potency [4] | Potency [5] | Potency [6] | Potency [7] | outcome [10] | Potency [9]

Cc1ccc(O)c(C(CCN(C(C)C)C(C)C)c2ccccc2)c1 (stereo not given)
inactive: outcome [1] | outcome [2] | outcome [3] | Potency [4] | Potency [5] | Potency [6] | Potency [7] | outcome [10] | Potency [9]

Cc1coc2c1C(=O)C(=O)c1c-2ccc2c(C)cccc12
inactive: outcome [1] | max response [2] -4.31% and -4.38% | outcome [3] | Potency [4] | Potency [5] | Potency [6] | Potency [7]

CC[C@]12C=CCN3CC[C@@]4(c5cc([C@@]6(C(=O)OC)C[C@H]7C[C@@H](C(C)(F)F)CN(Cc8c6[nH]c6ccccc86)C7)c(OC)cc5N(C)[C@H]4[C@@](O)(C(=O)OC)[C@H]1OC(C)=O)[C@@H]32
active: Potency [1] 0.0105 µM
